In the library only some 4.6% were active in any assay of this set; here they are far more common.
TIM10 inh = inhibits growth of TIM10 yeast strain | S. cerevisiae TIM10 strain growth, BacTiter-Glo luminescence, 24 h | inhibition, % at 10 µM | 330,000 compounds, 1.4% hits | AID 463195;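 active = inhibition of 40% or more at the single tested concentration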;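 note: wild-type TIM10 isogenic control strain grown at permissive 25 °C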
tim23-1 inh = growth inhibitors of tim23-1 mutant yeast. S. cerevisiae tim23-1 growth, BacTiter-Glo luminescence, 24 h. 330,000 compounds, 1.3% hits. inhibition, % at 20 µM;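 active = growth inhibition of the mutant yeast at or above 50%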;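 note: temperature-sensitive mutant grown at 25 °C; plate controls were DMSO-treated mutant yeast for no effect and medium wells lacking yeast for full effect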
SKKanGAS inh = blocks kanamycin growth of S. pyogenes SKKanGAS strain; BacTiter-Glo, 6 h; inhibition, % at 7.5 µM; AID 1662; 300,000 compounds, 1.3% hits;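 active = mean replicate score, as percent of positive control median, at least 50; inconclusive = mean below 50 but one replicate at or above 50; inactive = mean and every replicate below 50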;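 note: strain carries kanamycin resistance gene driven by streptokinase promoter and grows in 40 µg/ml kanamycin; loss of luminescence reflects streptokinase promoter inhibition or plain growth inhibition; 0% = median of DMSO wells and 100% = positive control at its reference dose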
PfHsp90 set2 = reduces growth (ATP signal) of yeast expressing P. falciparum Hsp90. inhibition, % at 9.4 µM. 310,000 compounds, 0.32% hits. S. cerevisiae expressing PfHsp90, BacTiter-Glo ATP, 48 h; yeast lacking PDR1 and PDR3 efflux regulators. AID 504621;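 active = every replicate shows inhibition above about 80%, whatever the replicate mean, limit read from the data; inconclusive = mean inhibition reaches the set limit but some replicate falls short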;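 note: 0% = DMSO neutral controls and 100% = 20 µM radicicol positive controls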
tim10-1 inh = growth inhibitors of tim10-1 mutant yeast. AID 463190. 330,000 compounds, 2.2% hits. S. cerevisiae tim10-1 ts strain growth, BacTiter-Glo, 24 h. inhibition, % at 20 µM;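 active = inhibition of at least 40%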;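 note: mutant grown at 25 °C; 0% = DMSO wells with yeast and 100% = wells holding no yeast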
V-ATPase pH = yeast V-ATPase proton transport regulation by pHLuorin. S. cerevisiae, pHLuorin cytosolic pH fluorescence. response, % at 10 µM. 350,000 compounds, 0.37% hits; in the data active = response mostly above about 7.3%, no sharp cut-off; inactive = mostly below about 5.4%; note: actives read high
* hit, by the source's call; ? = inconclusive; nt = not tested or not shown.

SMILES	TIM10 inh	tim23-1 inh	SKKanGAS inh	PfHsp90 set2	tim10-1 inh	V-ATPase pH
Cc1nn(CC(=O)Nc2ccccc2C(F)(F)F)c(=O)c2cccn12	4.2	-1.7	-8.6	23.8	4.4	-2.7
C[C@H](CO)N1C[C@H](C)[C@@H](CN(C)C(=O)CN2CCOCC2)Oc2ncc(-c3cncnc3)cc2C1=O	nt	nt	nt	nt	nt	-2.2
O=C(Nc1nc2c(F)cc(F)cc2s1)c1ccccn1	21.2	-26.2	72.3*	-25.2	25.5	-2.1
COc1ccc(C(=O)/C(C#N)=N/Nc2cccc([N+](=O)[O-])c2)cc1	nt	nt	50.6*	1.1	nt	-3.6
Cc1ccc([C@H]2C(C(=O)O)=CC[C@@H](c3ccc4c(c3)OCO4)N2S(=O)(=O)c2ccc(C)cc2)cc1	4.2	10.4	nt	-36.1	2.8	1.3
O=C(COC(=O)COc1ccc(Cl)cc1)NC1CC1	-4.6	28.8	nt	-7.0	-4.6	0.8
C[C@@]12C(=O)Nc3ccc(Cl)cc3C(=O)N1[C@H]1c3cc(Cl)ccc3OC[C@@H]1[C@@H]2c1ccccc1	21.8	34.2	nt	-36.8	20.0	3.9
O/N=C\c1ccc2noc(-c3ccc(Cl)cc3)c2c1	-13.3	5.5	-2.4	-8.2	-1.2	-9.3
CC(C)Cn1c(O)c(N=NC(=O)c2cccc(S(=O)(=O)N3CCCCC3)c2)c2ccccc21	3.0	16.8	53.5*	24.9	0.1	3.3
C=CCn1c(C)nnc1SCC(=O)Nc1ccccc1C(=O)NC1CC1	5.3	-16.2	nt	28.6	-14.5	-6.4
O=C(COc1ccccc1)Nc1cccc(-c2nc3cc4ccccc4cc3[nH]2)c1	-6.4	39.2	67.5*	nt	8.6	-7.9
CCOC(=O)C1CCN(C2=C(NS(=O)(=O)c3ccc(Cl)cc3)C(=O)c3ccccc3C2=O)CC1	6.9	36.6	51.9*	1.1	18.6	1.7
N=C1SC(c2ccccc2)C(=O)N1c1ncc(Cc2ccccc2Cl)s1 (stereo not drawn)	33.4	27.9	116.2*	-55.6	32.6	-2.1
COc1cccc(C(=O)Nc2nnc(-c3cccs3)o2)c1	0.5	1.2	77.4*	-4.8	12.1	6.1
CN1CCC(N(C)C(=O)/C(C#N)=C/c2ccc(OC(F)F)cc2)CC1	nt	nt	3.8	7.3	nt	2.1
COC(=O)C1=C(C)N(CCc2ccc(OC)c(OC)c2)C(=O)C1	0.7	20.9	0.4	-17.1	9.3	31.4*
O=C(Oc1ccc2c(=O)c(Oc3ccc4ccccc4c3)coc2c1)c1cccnc1	20.2	16.9	8.5	-8.3	11.3	-3.5
O=C(NCC1CCCO1)c1c(O)nc2sccn2c1=O (stereo not drawn)	-8.4	35.5	nt	nt	3.2	-2.6
Cc1cccc(OC(C)C(=O)N2CCN(Cc3ccc4c(c3)OCO4)CC2)c1 (stereo not drawn)	2.1	10.3	-1.4	16.8	9.6	-1.2
CC[N+](C)(C)CC/C=C1/c2ccccc2Sc2ccc(Cl)cc21	-12.6	-9.5	6.5	nt	10.8	-2.1
CCOC(=O)C(C#N)=C1CCC=C(C)C1	nt	nt	nt	nt	nt	1.6
S=C1Cc2ccccc2N1	nt	nt	?	106.6*	nt	-1.7
CCn1c(=O)c2c(O)cc(=O)oc2c2ccccc21	28.9	39.6	-1.1	nt	24.7	-0.8
C=CC(c1ccccc1)C(C(=O)c1ccccc1)N(C)C (stereo not drawn)	nt	nt	nt	18.0	nt	-0.7
CCOC(=O)c1nnc(-c2cccs2)nc1Oc1ccc(Cl)cc1	18.9	48.8	1.6	-1.9	27.2	-1.6
SMILES	TIM10 inh	tim23-1 inh	SKKanGAS inh	PfHsp90 set2	tim10-1 inh	V-ATPase pH
COc1cccc(C(=O)Nc2nnc(-c3ccc(F)cc3)o2)c1	21.0	-35.5	91.2*	-27.3	28.1	1.8
CCOC(=O)c1ccc(N2C(=O)CC(N3CCC(O)(c4ccc(Cl)cc4)CC3)C2=O)cc1 (stereo not drawn)	34.2	25.1	4.5	101.3*	29.5	0.7
CC(C)c1ccc(OCC(=O)NNC(=S)NC(=O)C2CC2)cc1	1.2	11.6	95.8*	?	-18.0	1.9
Cc1ccc2nc(NC(=O)c3ccccn3)sc2c1	7.3	3.8	85.3*	18.6	-8.9	3.5
CCn1c(C)[n+](CC(O)COCC2CC=CCC2)c2ccccc21 (stereo not drawn)	-6.3	0.4	-4.2	9.4	2.8	2.0
CCOCCCNC(=O)c1cc2c(=O)n3cccc(C)c3nc2n1C	-6.8	23.2	3.7	-2.0	0.7	16.2*
CSc1n[nH]c2nc3c(c(=O)n12)C1(CCCCC1)Cc1ccccc1-3	29.0	35.4	59.8*	-5.7	30.2	-2.0
COc1ccc2nc(N3C(=O)CNC3=S)sc2c1	12.8	47.5	65.4*	12.5	1.5	0.0
Cc1[nH]c(-c2ccc(F)cc2)cc1C(=O)N1CCN(c2ccccc2)CC1	25.2	40.6	26.7	-33.2	37.4	-0.7
Cc1cccc(NC(=O)C2SC(=Nc3c(C)cccc3C)C(C(=O)N3CCOCC3)=C2N)c1 (stereo not drawn)	9.2	0.8	94.3*	26.3	13.6	-3.5
CS(=O)(=O)N(CC(=O)Nc1cccc([N+](=O)[O-])c1)c1ccccc1	3.4	12.6	-9.1	-8.8	-1.0	-0.9
O=C(NC(NC(=S)Nc1c(Cl)cccc1Cl)C(Cl)(Cl)Cl)OCc1ccccc1 (stereo not drawn)	-15.7	-18.6	76.8*	12.0	-7.4	-1.2
CC(C)(C)[C@H]1CCC(=O)N([C@H](CSc2ccccc2)Cc2ccccc2)CC1	19.1	20.9	63.4*	nt	32.7	-2.8
O=C(Nc1nc2ccccc2n1CCOc1ccc(Cl)cc1)c1ccco1	23.8	17.5	90.5*	-8.0	33.7	3.7
COc1ccc(CCC(=O)O)c(O)c1	-4.2	14.0	3.1	-12.2	2.8	4.1
Cc1csc(=O)n1CC(=O)OCC(=O)NC(C)c1ccc(F)cc1 (stereo not drawn)	-2.4	10.7	nt	-13.2	2.7	-2.7
CO[C@H]1C=CO[C@@]2(C)Oc3c(C)c(O)c4c(O)c(c(C=NN5CCN(C)CC5)c(O)c4c3C2=O)NC(=O)C(C)=CC=C[C@H](C)[C@H](O)[C@@H](C)[C@@H](O)[C@@H](C)[C@H](OC(C)=O)[C@@H]1C	15.6	19.7	106.0*	-0.8	34.3	3.4
Cc1[nH]c2ccccc2c1C(=O)/C=C/c1ccccc1Cl	31.4	19.2	-15.2	8.3	-5.5	-0.7
CCC1(c2ccc(Cl)cc2)NC(=O)N(Cc2ccc(C(=O)OC)cc2)C1=O (stereo not drawn)	33.7	25.8	-1.6	13.9	30.8	13.3*
N#Cc1c(NC(=S)NC(=O)C2CCCC2)sc2c1CCCCC2	23.0	15.6	75.6*	1.0	25.8	-1.1
N#Cc1c(NC(=S)NC(=O)c2ccccc2)sc2c1CCCC2	1.9	10.5	2.9	0.7	24.0	-1.0
Cc1ccc(S(=O)(=O)c2ccc(C)cc2)cc1	6.4	24.1	-1.2	-11.8	5.6	5.4
O=C1N/C(=N\N=C\c2ccccn2)SC1Cc1cccc(SC(F)F)c1 (stereo not drawn)	8.9	-11.5	94.2*	19.2	28.5	0.6
Oc1c(C=Nc2cccc3cccnc23)sc2ccccc12	15.0	16.3	94.5*	nt	32.8	nt

Source: PubChem (several laboratories)
